# In the library only some 2.3% were active in any assay of this set; here they are far more common.
# CHRM1 PAM – human M1 muscarinic receptor positive allosteric modulators, primary screen, CHO-K1 cells, Fluo-8 calcium fluorescence, 1536-well; AID 588819, 2011; CHO-K1 hM1, ACh EC20; 0% = ACh EC20, 100% = maximal ACh; activation, % at 3 µM; actives 0.088% (n = 360,000); in the data active = activation above about 19%, passing the limit was not always enough
# Target sequence (P11229 whole entry, looked up): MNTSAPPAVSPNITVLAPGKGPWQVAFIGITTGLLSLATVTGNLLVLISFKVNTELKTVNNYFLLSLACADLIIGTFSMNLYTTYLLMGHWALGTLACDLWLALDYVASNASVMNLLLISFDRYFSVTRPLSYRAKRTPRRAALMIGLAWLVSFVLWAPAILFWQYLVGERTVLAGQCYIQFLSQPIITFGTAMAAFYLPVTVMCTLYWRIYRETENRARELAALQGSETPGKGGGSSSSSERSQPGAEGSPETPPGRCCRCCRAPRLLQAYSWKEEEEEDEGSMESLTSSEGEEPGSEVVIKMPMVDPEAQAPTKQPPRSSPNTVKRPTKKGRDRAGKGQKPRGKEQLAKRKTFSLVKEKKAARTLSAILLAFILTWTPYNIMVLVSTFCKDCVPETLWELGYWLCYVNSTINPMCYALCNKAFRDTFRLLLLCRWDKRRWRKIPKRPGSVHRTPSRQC
# CHO-K1 Ca ag – counter-screen for M1 agonists: effect in parental CHO-K1 cells; activation, % at 3 µM; Fluo-8 calcium fluorescence; scaled to maximal ATP response, vehicle zero; actives 0.48% (n = 360,000); in the data active = activation above about 15%;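 also: untransfected CHO-K1 host cells lacking M1 receptor as counterscreen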
# CHRM1 agonist – human M1 muscarinic receptor agonists, primary screen, Fluo-8 calcium fluorescence, CHO-K1 cells, HTS; actives 0.33% (n = 360,000); CHO-K1 hM1, agonist mode; 0% DMSO, 100% acetylcholine EC100; activation, % at 3 µM; Muscarinic acetylcholine receptor M1 (Homo sapiens), P11229; AID 588814, 2011;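 active = activation above the run's mean compound activation plus 3 SD, cut at about 16% in these data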;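 also: peak over basal fluorescence ratio within a 140 s kinetic read after compound addition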
# M1 PAM parental – nonselective calcium activators in parental CHO-K1 cells, primary screen, counter-screen for M1 PAM project, cell-based, Fluo-8 calcium fluorescence, full deck, 1536-well. ATP EC20; 0% at ATP EC20, 100% at ATP max. activation, % at 3 µM. actives 0.02% (n = 360,000);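 active = activation above the run cutoff, the mean activation of all test compounds plus 3 SD, cut at about 40% in these data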;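 also: peak over basal fluorescence ratio in a 140 s read after ATP addition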
# CHRM1 antagonist – human M1 muscarinic receptor antagonists, primary screen, CHO-K1 cells, Fluo-8 calcium fluorescence, 1536-well | Muscarinic acetylcholine receptor M1 (Homo sapiens), P11229 | CHO-K1 hM1, ACh EC80 antagonist | inhibition, % at 3 µM | actives 1.3% (n = 360,000);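 active = percent inhibition above its own plate's cutoff, namely the mean of that plate's compound wells plus 3 SD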;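 also: peak over basal fluorescence ratio during 140 s after agonist addition; 0% = ACh EC80 plus DMSO and 100% = DMSO alone without agonist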
# CHO-K1 Ca antag – nonselective inhibitor or artifact in parental CHO-K1 cells; ATP-induced calcium, Fluo-8 fluorescence; inhibition, % at 3 µM; actives 0.6% (n = 360,000); AID 602250;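 active = inhibition above a per-plate cutoff, the plate's mean sample inhibition plus 3 SD, cut at about 24% in these data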;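 also: 0% = DMSO plus EC80 ATP and 100% = DMSO alone without ATP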
# The depositor's hits bear a star.
SMILES,CHRM1 PAM,CHO-K1 Ca ag,CHRM1 agonist,M1 PAM parental,CHRM1 antagonist,CHO-K1 Ca antag
CCc1nc2ccc(C(=O)N3CCN(C)CC3)cn2c1N(C)CCCc1ccccc1,-30,2,-8,14,33*,-14
CC(C)(C)c1ccc(C(=O)Nc2ccc(NC(=O)C(=O)O)cc2)o1,7,1,-4,23,-4,-7
COc1cc([N+](=O)[O-])ccc1NC(=O)NCC1CCN(Cc2ccc(Cl)cc2)CC1,-13,17*,-7,19,13,-14
CCCCCCCCCn1c2c(c(=N)c3c1CCC3)CCCC2,-25,12,-1,-2,49*,38*
CCCN(CCC)c1ncnc2nc[nH]c12,-11,0,-4,-4,19,29*
CCOc1ccccc1OCCC(=O)OCC(=O)Nc1c(C)nn(-c2ccccc2)c1C,-4,4,-3,-1,5,-15
O=C(O)CSc1ccc2ccccc2n1,-13,0,-2,7,12,-6
CCOC(=O)C1=C(C)N(C)C(C)=C(C(=O)OCC)C1c1ccc(C(=O)OC)cc1,-22,-1,-4,8,53*,-25
C=CCN(c1ccccc1)S(=O)(=O)c1cccc(C(=O)NCC2CCCO2)c1 (stereo not drawn),4,0,-3,1,1,-1
Cc1cccc(CSC(Nc2ccc(F)cc2)=C(C#N)C#N)c1,-13,13,3,0,20,28*
COc1ccc(NC(=O)c2cc(-c3ccccn3)nc3ccccc23)cc1S(=O)(=O)N(C)C,-10,6,-3,-8,34*,5
CCOC(=O)c1c(OCCO)nn(-c2ccc(Cl)cc2)c1N,-9,3,-2,-18,7,33*
CCOc1ccccc1NC(=O)c1cc(=O)[nH]c2ccc(S(=O)(=O)N3CCOCC3)cc12,4,0,-3,6,-4,-21
Cc1cccc(N2C(=O)CC(N3CCN(Cc4ccc5c(c4)OCO5)CC3)C2=O)c1 (stereo not drawn),-13,0,-6,-5,35*,20
COc1ccc(C=C2CS(=O)(=O)CC(=Cc3ccc(OC)cc3)C2=O)cc1,4,3,1,-6,3,5
CC(C)c1nn2c(=O)cc(O)nc2s1,8,0,-5,6,-9,1
S=C(Nc1ccc(Cl)cc1)N(CCCN1CCOCC1)Cc1cccs1,-25,2,-9,7,45*,-21
O=C(CCSc1ccc(F)cc1)NNC(=O)c1ccc([N+](=O)[O-])cc1,11,3,3,7,-8,-6
CCOC(=O)C1CCCN(c2ncnc3c2oc2ccccc23)C1 (stereo not drawn),-11,4,0,-8,21,24*
Cc1ccc(NC(N)=S)cc1C,7,0,-4,12,-2,8
Cc1ccccc1-c1nc(NCCN(C)C)nc2ccsc12,-29,1,-8,8,88*,1
CC(=O)C1=CCC(c2ccc(C)cc2)N(S(=O)(=O)c2ccc(C)cc2)C1 (stereo not drawn),-4,2,-4,3,-4,2
O=C(NNc1ccnc2cc(Cl)ccc12)C1CCCCC1,-10,12,-4,-9,32*,14
Cc1cc(C)nc(/N=C(\N)Nc2cccc(OCc3ccccc3)c2)n1,-28,46*,26*,-30,59*,22
Cc1ncc(C(O)c2ccccc2)n1Cc1ccccc1 (stereo not drawn),0,3,-5,10,-12,-4
SMILES,CHRM1 PAM,CHO-K1 Ca ag,CHRM1 agonist,M1 PAM parental,CHRM1 antagonist,CHO-K1 Ca antag
CCN(CC)CCCNC(=O)CNC(=O)c1nn(-c2ccc(OC)cc2)c(=O)c2ccccc12,-13,0,-4,10,45*,-6
Cc1ccc(CNC(=O)CO/N=C/c2ccc(C(C)(C)C)cc2)cc1,15,0,5,39,-4,-13
c1nc(NCCN2CCOCC2)c2c3c(sc2n1)CCCCC3,-1,0,-3,-4,3,5
CN(C)N(Cc1ccccc1)C(=O)C(O)(c1ccccc1)c1ccccc1,-7,3,-8,13,5,-4
CCOC(=O)C1=C(C)NC(=O)/C1=C\N(C)C,-11,0,-2,-15,12,28*
CN(Cc1nccn1C)C(=O)C1CCC(=O)N(CCc2ccc(Cl)cc2)C1 (stereo not drawn),4,2,-5,7,-3,-4
O=C(NNC(=O)c1ccccc1F)c1cccc(S(=O)(=O)N2CCc3ccccc32)c1,-14,13,0,-11,38*,19
CC(Sc1nc2c(c(=O)[nH]1)CCCC2)C(=O)Nc1ccccc1C#N (stereo not drawn),10,0,-5,-5,-15,-14
CCOc1cc(/C=C\[N+](=O)[O-])ccc1OCC(=O)Nc1ccccc1C,26*,1,4,11,-9,-2
COc1ccc(C(=O)OCC(=O)Nc2cccc(S(=O)(=O)NC3=NCCCCC3)c2)cc1[N+](=O)[O-],-1,3,-7,2,-6,-19
COc1cc(NC(=O)c2cc3ccccc3cc2O)c(OC)cc1Cl,-12,13,-2,2,23,16
COc1cccc(CN(C)C(=O)C(Cc2ccccc2)NC(=O)c2ccccc2)c1OC (stereo not drawn),-12,5,-2,-17,29*,13
O=C(Cn1cnc2ccccc2c1=O)Nc1ccc(N2CCOCC2)cc1,12,0,0,11,-10,-16
CC(=O)Nc1ccc(Nc2ncnc3c2cnn3-c2ccc(C)cc2C)cc1,11,0,-3,-6,-7,26*
COc1ccc(N2CCN(c3c(S(=O)(=O)c4ccccc4)cnc4ccc(OC)cc34)CC2)cc1,-15,1,-5,5,14,1
CCOC(=O)c1c(-c2cccc([N+](=O)[O-])c2)cn2ccccc12,-8,1,-6,15,16,-7
S=C(Nc1ccccc1)N1CCN(c2ccccc2)CC1,-8,2,2,-12,5,0
FC(F)(F)c1nc2nc(Cl)c(Cl)nc2[nH]1,4,-1,0,7,-15,-6

# Screening data deposited in PubChem BioAssay by The Scripps Research Institute Molecular Screening Center.
